Common to all, as to test: DAPPL (digital affinity profiling via proximity ligation, sequencing); 10 mM Tris-HCl pH 7.5, 50 mM NaCl, 1 mM DTT, 4% glycerol, room temperature, 30 min; GST-TFs on glutathione beads, 16-mer random dsDNA library, 0.1% formaldehyde crosslink after washing; high values mean tight binding
What all share (conditions): protein: recombinant; tags: N-terminal GST; dsDNA, one strand shown

The target in test [1] is T1, FLI1 (Homo sapiens, UniProt Q01543 1-452).
T1 sequence: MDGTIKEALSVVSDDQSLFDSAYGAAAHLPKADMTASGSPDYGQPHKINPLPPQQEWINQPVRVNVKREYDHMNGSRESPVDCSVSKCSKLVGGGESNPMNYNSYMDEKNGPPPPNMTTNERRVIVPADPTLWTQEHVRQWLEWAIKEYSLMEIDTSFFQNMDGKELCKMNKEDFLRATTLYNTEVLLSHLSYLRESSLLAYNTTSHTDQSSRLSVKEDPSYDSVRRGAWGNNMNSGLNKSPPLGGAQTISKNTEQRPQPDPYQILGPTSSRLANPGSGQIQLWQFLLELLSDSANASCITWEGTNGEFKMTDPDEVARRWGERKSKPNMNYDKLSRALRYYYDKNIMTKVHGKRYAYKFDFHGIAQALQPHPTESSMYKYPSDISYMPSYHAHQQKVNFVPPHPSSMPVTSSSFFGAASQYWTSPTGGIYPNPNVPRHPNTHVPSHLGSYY
Put shortly: (§1)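 The binding signal reported is, for every hexamer, its read frequency for a factor over its read frequency for the tag-only sample. Reads came from pools of yeast-expressed, GST-fused human transcription factors on glutathione beads, barcoded with DNA and mixed with that sample, which were incubated with 200 nmole of a random double-stranded 16-mer DNA library in Tris/NaCl/DTT/glycerol buffer at room temperature for 30 min. After washing, the pools were crosslinked with 0.1% formaldehyde, proximity-ligated with BsaI/T4 ligase for 1 h at 37 °C, PCR-amplified and sequenced on an Illumina NextSeq500.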

The target in test [2] is T2, ELK1 (Homo sapiens, UniProt P19419 1-428).
T2 sequence: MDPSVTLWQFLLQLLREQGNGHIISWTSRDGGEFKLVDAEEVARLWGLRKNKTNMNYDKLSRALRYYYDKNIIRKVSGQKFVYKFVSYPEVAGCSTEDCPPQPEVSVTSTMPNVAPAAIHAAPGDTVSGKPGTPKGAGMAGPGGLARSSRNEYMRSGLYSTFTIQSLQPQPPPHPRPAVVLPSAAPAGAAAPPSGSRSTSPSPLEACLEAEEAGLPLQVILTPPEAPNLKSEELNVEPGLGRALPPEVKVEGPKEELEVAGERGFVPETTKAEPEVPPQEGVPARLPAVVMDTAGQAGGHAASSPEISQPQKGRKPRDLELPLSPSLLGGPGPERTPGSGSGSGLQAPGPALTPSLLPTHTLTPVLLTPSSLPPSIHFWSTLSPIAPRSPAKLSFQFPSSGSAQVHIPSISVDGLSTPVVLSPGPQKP
Put shortly:
as §1

The target in test [3] is T3, GABPA (Homo sapiens, UniProt Q06546 1-454).
T3 sequence: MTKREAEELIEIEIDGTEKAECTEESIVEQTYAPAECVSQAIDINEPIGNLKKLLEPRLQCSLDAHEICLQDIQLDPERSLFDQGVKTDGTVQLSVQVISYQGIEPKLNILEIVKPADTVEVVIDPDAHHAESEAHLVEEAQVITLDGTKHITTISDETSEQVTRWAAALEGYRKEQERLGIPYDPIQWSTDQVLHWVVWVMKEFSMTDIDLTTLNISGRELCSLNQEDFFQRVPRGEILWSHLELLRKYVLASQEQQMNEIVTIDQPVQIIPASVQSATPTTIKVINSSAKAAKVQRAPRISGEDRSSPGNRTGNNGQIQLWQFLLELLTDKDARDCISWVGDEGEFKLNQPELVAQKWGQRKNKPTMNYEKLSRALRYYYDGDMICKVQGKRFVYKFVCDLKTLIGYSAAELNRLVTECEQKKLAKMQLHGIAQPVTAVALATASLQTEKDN
Put shortly: as §1

For test [4], the target named is T4, ERG (Homo sapiens, UniProt P11308 1-479).
T4 sequence: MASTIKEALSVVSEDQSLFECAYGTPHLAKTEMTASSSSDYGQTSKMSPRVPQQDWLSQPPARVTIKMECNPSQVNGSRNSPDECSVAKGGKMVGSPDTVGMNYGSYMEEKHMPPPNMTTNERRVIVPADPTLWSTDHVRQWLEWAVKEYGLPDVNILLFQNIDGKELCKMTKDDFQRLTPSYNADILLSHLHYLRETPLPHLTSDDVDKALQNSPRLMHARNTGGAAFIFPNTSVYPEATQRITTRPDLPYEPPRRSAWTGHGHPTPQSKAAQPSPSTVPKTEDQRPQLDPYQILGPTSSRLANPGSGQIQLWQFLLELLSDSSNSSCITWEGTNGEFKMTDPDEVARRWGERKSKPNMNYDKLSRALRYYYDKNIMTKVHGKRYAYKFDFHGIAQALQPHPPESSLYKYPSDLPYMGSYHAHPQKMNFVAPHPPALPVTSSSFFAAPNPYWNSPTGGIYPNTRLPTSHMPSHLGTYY
In short, it runs like this: as §1

The target of test [5] is ELF1 (Homo sapiens, UniProt P32519 1-619). In short, it runs like this: as §1
Chain of ELF1 (P32519 whole entry): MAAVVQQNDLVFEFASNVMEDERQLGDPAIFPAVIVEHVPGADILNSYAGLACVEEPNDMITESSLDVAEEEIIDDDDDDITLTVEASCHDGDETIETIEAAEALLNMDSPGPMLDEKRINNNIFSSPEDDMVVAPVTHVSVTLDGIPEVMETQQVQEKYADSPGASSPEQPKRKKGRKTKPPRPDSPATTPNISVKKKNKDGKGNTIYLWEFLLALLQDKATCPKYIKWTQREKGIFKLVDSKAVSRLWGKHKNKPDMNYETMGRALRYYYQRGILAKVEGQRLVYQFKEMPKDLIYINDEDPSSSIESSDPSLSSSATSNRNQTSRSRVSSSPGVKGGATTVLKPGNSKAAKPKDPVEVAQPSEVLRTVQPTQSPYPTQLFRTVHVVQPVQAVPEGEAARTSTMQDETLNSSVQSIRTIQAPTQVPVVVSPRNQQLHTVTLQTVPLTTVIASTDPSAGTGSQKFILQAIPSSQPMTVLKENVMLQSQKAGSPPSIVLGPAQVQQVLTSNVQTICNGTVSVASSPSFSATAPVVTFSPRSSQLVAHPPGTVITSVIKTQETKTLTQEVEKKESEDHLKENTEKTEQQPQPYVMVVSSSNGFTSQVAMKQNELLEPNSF
For test [6], the target named is T5, EHF (Homo sapiens, UniProt Q9NZC4 1-300).
T5 sequence: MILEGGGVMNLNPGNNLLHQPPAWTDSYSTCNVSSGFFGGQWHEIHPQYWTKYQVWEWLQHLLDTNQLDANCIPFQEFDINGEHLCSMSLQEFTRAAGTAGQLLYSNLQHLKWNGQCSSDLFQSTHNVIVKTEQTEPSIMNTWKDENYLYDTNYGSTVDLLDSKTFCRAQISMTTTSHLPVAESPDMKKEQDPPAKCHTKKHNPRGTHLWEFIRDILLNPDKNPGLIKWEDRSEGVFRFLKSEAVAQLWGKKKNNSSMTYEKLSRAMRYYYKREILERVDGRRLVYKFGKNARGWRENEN
Put shortly:
as §1

Test [7] has as its target SPI1 (Homo sapiens, UniProt P17947 1-270). In short, it runs like this: as §1
Test [8] has as its target SPIB (Homo sapiens, UniProt Q01892 1-262). In short, it runs like this:
as §1

Test [9] addresses T6, ELK3 (Homo sapiens, UniProt P41970 1-407).
T6 sequence: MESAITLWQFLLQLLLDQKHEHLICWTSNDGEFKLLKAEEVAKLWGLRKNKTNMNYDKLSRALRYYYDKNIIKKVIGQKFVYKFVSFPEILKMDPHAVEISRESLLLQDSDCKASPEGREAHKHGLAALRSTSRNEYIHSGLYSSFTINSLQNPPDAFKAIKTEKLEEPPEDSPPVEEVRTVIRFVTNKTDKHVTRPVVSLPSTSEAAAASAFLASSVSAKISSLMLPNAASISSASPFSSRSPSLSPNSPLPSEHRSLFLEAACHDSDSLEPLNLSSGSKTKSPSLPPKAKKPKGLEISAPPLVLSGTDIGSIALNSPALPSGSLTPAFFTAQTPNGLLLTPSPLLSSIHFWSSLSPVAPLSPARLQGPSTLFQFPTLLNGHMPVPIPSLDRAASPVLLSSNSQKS
In short, it runs like this:
as §1

Chain of SPIB (Q01892 whole entry): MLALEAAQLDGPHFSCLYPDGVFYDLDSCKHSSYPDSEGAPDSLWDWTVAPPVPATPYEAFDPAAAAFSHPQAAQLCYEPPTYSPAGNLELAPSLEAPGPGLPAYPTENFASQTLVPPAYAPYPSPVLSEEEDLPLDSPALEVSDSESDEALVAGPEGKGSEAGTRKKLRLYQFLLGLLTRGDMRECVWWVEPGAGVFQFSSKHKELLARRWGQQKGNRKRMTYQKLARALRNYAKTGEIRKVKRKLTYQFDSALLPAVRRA

In the case of TCTTTG, the binding signal in test [1] was 1.18 fold enrichment (6-mer frequency, TF over GST control); in test [2], 1.18 fold enrichment (6-mer frequency, TF over GST control); in test [3], 1.2 fold enrichment (6-mer frequency, TF over GST control); in [4] it was 1.25 fold enrichment (6-mer frequency, TF over GST control); in [5] it was 1.25 fold enrichment (6-mer frequency, TF over GST control); in [6], 1.21 fold enrichment (6-mer frequency, TF over GST control). In addition, the binding signal is 1.21 fold enrichment (6-mer frequency, TF over GST control) in test [7]; 1.05 fold enrichment (6-mer frequency, TF over GST control) in test [8]; 1.31 fold enrichment (6-mer frequency, TF over GST control) in test [9].

Take CAACTT: the binding signal is 1.62 fold enrichment (6-mer frequency, TF over GST control) in test [1]; 1.62 fold enrichment (6-mer frequency, TF over GST control) in test [2]; 1.53 fold enrichment (6-mer frequency, TF over GST control) in [3]; 1.68 fold enrichment (6-mer frequency, TF over GST control) in test [4]; 1.55 fold enrichment (6-mer frequency, TF over GST control) in test [5]; 1.54 fold enrichment (6-mer frequency, TF over GST control) in test [6]. The binding signal was 1.69 fold enrichment (6-mer frequency, TF over GST control) in test [7]; 1.68 fold enrichment (6-mer frequency, TF over GST control) in test [8]; 1.59 fold enrichment (6-mer frequency, TF over GST control) in [9].

On to AAGTTA, for which the binding signal in test [1] is 1.25 fold enrichment (6-mer frequency, TF over GST control); in [2], 1.26 fold enrichment (6-mer frequency, TF over GST control); in test [3], 1.19 fold enrichment (6-mer frequency, TF over GST control); in test [4] it was 1.27 fold enrichment (6-mer frequency, TF over GST control); in [5] it was 1.27 fold enrichment (6-mer frequency, TF over GST control); in [6], 1.24 fold enrichment (6-mer frequency, TF over GST control). Further, the binding signal was 1.24 fold enrichment (6-mer frequency, TF over GST control) in [7]; 1.12 fold enrichment (6-mer frequency, TF over GST control) in test [8]; 1.23 fold enrichment (6-mer frequency, TF over GST control) in test [9].

For the sequence ACCCAT, the binding signal was 1.18 fold enrichment (6-mer frequency, TF over GST control) in [1]; 1.21 fold enrichment (6-mer frequency, TF over GST control) in [2]; 1.33 fold enrichment (6-mer frequency, TF over GST control) in test [3]; 1.23 fold enrichment (6-mer frequency, TF over GST control) in test [4]; 1.25 fold enrichment (6-mer frequency, TF over GST control) in [5]; 1.16 fold enrichment (6-mer frequency, TF over GST control) in [6]. The binding signal in test [7] is 1.17 fold enrichment (6-mer frequency, TF over GST control); in test [8], 1.33 fold enrichment (6-mer frequency, TF over GST control); in [9], 1.24 fold enrichment (6-mer frequency, TF over GST control).

Turning to TGTTTT, the binding signal in test [1] is 1.36 fold enrichment (6-mer frequency, TF over GST control); in test [2], 1.32 fold enrichment (6-mer frequency, TF over GST control); in test [3], 1.35 fold enrichment (6-mer frequency, TF over GST control); in test [4], 1.26 fold enrichment (6-mer frequency, TF over GST control); in test [5], 1.34 fold enrichment (6-mer frequency, TF over GST control); in test [6], 1.35 fold enrichment (6-mer frequency, TF over GST control). Moreover, the binding signal in test [7] was 1.43 fold enrichment (6-mer frequency, TF over GST control); in [8], 1.3 fold enrichment (6-mer frequency, TF over GST control); in test [9], 1.43 fold enrichment (6-mer frequency, TF over GST control).

As for GTTTAA, the binding signal in test [1] is 1.19 fold enrichment (6-mer frequency, TF over GST control); in test [2], 1.19 fold enrichment (6-mer frequency, TF over GST control); in test [3], 1.13 fold enrichment (6-mer frequency, TF over GST control); in test [4], 1.13 fold enrichment (6-mer frequency, TF over GST control); in test [5] it was 1.13 fold enrichment (6-mer frequency, TF over GST control); in test [6], 1.17 fold enrichment (6-mer frequency, TF over GST control). Moreover, the binding signal is 1.16 fold enrichment (6-mer frequency, TF over GST control) in test [7]; 1.27 fold enrichment (6-mer frequency, TF over GST control) in test [8]; 1.26 fold enrichment (6-mer frequency, TF over GST control) in [9].

With TTGTGT, the binding signal in test [1] is 1.25 fold enrichment (6-mer frequency, TF over GST control); in test [2] it was 1.28 fold enrichment (6-mer frequency, TF over GST control); in [3] it was 1.15 fold enrichment (6-mer frequency, TF over GST control); in test [4] it was 1.12 fold enrichment (6-mer frequency, TF over GST control); in test [5], 1.18 fold enrichment (6-mer frequency, TF over GST control); in test [6] it was 1.08 fold enrichment (6-mer frequency, TF over GST control). The binding signal in test [7] is 1.09 fold enrichment (6-mer frequency, TF over GST control); in test [8], 1.25 fold enrichment (6-mer frequency, TF over GST control); in test [9], 1.22 fold enrichment (6-mer frequency, TF over GST control).

For TATGTT, the binding signal in test [1] was 1.25 fold enrichment (6-mer frequency, TF over GST control); in test [2], 1.23 fold enrichment (6-mer frequency, TF over GST control); in [3], 1.22 fold enrichment (6-mer frequency, TF over GST control); in [4] it was 1.19 fold enrichment (6-mer frequency, TF over GST control); in test [5], 1.23 fold enrichment (6-mer frequency, TF over GST control); in test [6] it was 1.23 fold enrichment (6-mer frequency, TF over GST control). The binding signal in test [7] is 1.2 fold enrichment (6-mer frequency, TF over GST control); in test [8], 1.12 fold enrichment (6-mer frequency, TF over GST control); in [9] it was 1.19 fold enrichment (6-mer frequency, TF over GST control).

The record behind these values is publication PMC7862700, “An all-to-all approach to the identification of sequence-specific readers for epigenetic DNA modifications on cytosine”.
